Assay results from PubChem BioAssay (NCATS).
Inconclusive results are not listed. Calls of active or inactive are those of the source. The call rests on the fitted dose curve.

Target: Atrial natriuretic peptide receptor 1 (Homo sapiens) (UniProt P16066)
Test: Natriuretic polypeptide receptor (hNpr1) antagonism - Pilot CMLD screen (AID 1347052)
Details: HEK293 hNpr1 GloSensor cGMP luminescence, ANP-stimulated; series mostly up to 9.22 µM; activity change, negative = inhibition: at the top concentration
Description: In order to identify small molecular compounds that inhibit the hNpr1 receptor we developed a high-throughput assay to measure inhibition of the guanylate cyclase activity of the receptor. cGMP production was measured using a circular permutated Firefly luciferase (FLuc) enzyme functionally linked to the cGMP binding domain of human phosphodiesterase 5 (GloSensor technology pGS-40F, (Fan, F. et al. 2008). The cGMP-sensor was expressed in human embryonic kidney 293 (HEK-293) cells and FLuc activity was measured after stimulation with hNrp agonist peptide. hNrp agonists activates the receptor's associated guanylyl cyclase (GC) domain producing cGMP which then binds to the GloSensor resulting in FLuc activation, the enzymatic activity of which can be measured as bioluminescence with addition of luciferin substrate.
This assay was initially piloted by testing with a small library of specialty compounds.
PROTOCOL TABLES (as described by Inglese J, Shamu CE and Guy RK. 2007)
SEQUENCE No. (e.g., 1, 2, 3, etc.); […] (e.g., Cells, Incubation, Reagent, etc.); VALUE and DESCRIPTION.
1. Cells. Seed 1500 HEK293 cGMP-sensor cells expressing hNpr1 per well in 4uL into Greiner 1536-well white/solid bottom high base, tissue culture-treated plates.
2. Incubation. Incubate plated cells at 37C in 5% CO2, 95% RH overnight.
3. Reagent. Add 1uL per well GloSensor reagent from Promega (2% final concentration) or CO2 independent media vehicle control to respective columns of Greiner 1536-well plates.
4. Incubation. Incubate plated cells at room temperature for 2 h, protect from light.
5. Compounds. Library compounds and A-71915 control added at 23 nL per well, transferred by Pin Tool.
6. Incubation. Incubate plated cells for 30 min. at room temperature, protect from light.
7. Detector. GloSensor baseline pre-read luminescence measured using CCD-based camera (Viewlux).
8. Compound. Add 1uL of hNppA peptide to 0.1 nM final concentration to stimulate hNpr1 or CO2 independent media as vehicle control.
9. Incubation. Incubate treated cells at room temperature for 20 min., protect from light.
10. Detector. GloSensor post-hNppA luminescence measured using CCD-based camera (Viewlux).
NOTES (numbers refer to Sequence numbers above)
1. HEK293 cells expressing hNpr1 and GIP/pGS-40F grown to 85-95% confluence (48-72 h) in T175 culture flasks (CO2 independent media supplemented with 10% FBS, 1% Pen/Strep antibiotics and 1 ug/mL puromycin). Trypsinize and harvest cells from T175 culture flasks and filter through 40 um cell strainer. Cells counted with Invitrogen Countess (30,000,000 - 50,000,000 cells/flask). Cells diluted to a final concentration of 375 cells/uL in CO2 independent media and a Millipore multidrop used to dispense 1500 cells per well (4uL/well) into 13 1536-well Greiner White/Solid bottom, high base tissue-culture treated (TC) plates and one Aurora 1536-well Black/Clear bottom, low base, TC plate (for visual inspection of cell health throughout the duration of the assay).
2. Cells incubated overnight at ambient temperature, 24 h. at 37C in 95% RH incubator protected from light, covered with metal lid with gas-exchange holes.
3. Prepare GloSensor Reagent (Promega): Reconstitute GloSensor luciferase substrate by adding 8.2mL Hepes buffer to 250mg substrate, mix well, protect from light and stored at -80C. Prepare a fresh 12% GloSensor solution in CO2 independent supplemented plating media (see above). Mix well and store at ambient temperature, protected from light. 1uL 12% GloSensor Luciferase Reagent added (2% final concentration) to respective columns of 13 x 1536-well Greiner plate with BioRaptr, 1uL CO2 independent plating media added to respective columns as vehicle control with BioRaptr.
4. Cells incubated for 2 h. at ambient temperature, protected from light with metal lid with gas-exchange holes.
5. A-71915 stock solution prepared (10 mM in DMSO). […]
On the % scale 0 is the no-effect control and ±100 the full control effect.

Atrial natriuretic peptide receptor 1 (Homo sapiens), sequence (P16066 whole entry, looked up): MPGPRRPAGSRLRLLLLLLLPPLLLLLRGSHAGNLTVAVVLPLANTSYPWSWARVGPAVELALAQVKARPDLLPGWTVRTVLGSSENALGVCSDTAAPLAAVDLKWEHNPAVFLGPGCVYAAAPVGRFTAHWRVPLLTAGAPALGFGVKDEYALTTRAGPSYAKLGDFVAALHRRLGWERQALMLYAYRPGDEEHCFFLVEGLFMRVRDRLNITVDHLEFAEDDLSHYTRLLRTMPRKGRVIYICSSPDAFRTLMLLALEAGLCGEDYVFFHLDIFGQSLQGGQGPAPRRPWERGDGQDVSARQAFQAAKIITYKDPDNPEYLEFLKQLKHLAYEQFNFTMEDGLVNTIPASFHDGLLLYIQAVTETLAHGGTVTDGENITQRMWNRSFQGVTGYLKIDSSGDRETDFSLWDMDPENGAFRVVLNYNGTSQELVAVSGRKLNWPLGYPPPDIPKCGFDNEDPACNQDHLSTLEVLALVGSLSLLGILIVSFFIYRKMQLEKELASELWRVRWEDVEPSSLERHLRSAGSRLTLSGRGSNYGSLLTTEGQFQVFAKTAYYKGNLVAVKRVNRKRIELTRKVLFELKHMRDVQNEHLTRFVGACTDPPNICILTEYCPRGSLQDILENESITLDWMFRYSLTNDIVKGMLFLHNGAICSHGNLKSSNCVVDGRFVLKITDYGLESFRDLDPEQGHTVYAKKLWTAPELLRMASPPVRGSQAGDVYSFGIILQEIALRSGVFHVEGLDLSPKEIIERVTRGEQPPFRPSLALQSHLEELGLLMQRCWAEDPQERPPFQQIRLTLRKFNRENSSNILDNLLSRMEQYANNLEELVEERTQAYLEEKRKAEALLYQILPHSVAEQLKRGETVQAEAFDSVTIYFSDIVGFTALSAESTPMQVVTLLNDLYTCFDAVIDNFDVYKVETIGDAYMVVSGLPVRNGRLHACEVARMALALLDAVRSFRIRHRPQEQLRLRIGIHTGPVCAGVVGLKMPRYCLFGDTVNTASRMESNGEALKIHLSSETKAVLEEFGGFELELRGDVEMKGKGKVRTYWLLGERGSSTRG

Activity change, negative = inhibition, inactive:
COc1ccc(O[C@H]2C=C[C@@H](c3ccccc3)O[C@H]2CON=C2[C@H]3CCn4c(=O)n(-c5ccccc5)c(=O)n4[C@@H]3[C@H](O)[C@@H]3O[C@H]23)cc1 0.613%, COc1ccc(O[C@H]2C=C[C@@H](c3ccccc3)O[C@H]2COC(=O)CCC(C)=NOCC[C@@H]2C=C[C@H](OC(C)=O)[C@@H](COC(C)=O)O2)cc1 -4.89%, COC(=O)CC=C[C@@H](C)[C@@H](C=NO[C@@H](C)c1cn([C@H](CO)Cc2ccccc2)nn1)NS(=O)(=O)c1ccc(C)cc1 1.14%, O=P1(O)Oc2c(-c3ccccc3)cc3ccccc3c2-c2c(c(-c3ccccc3)cc3ccccc23)O1 -10.2%, C=C(C(C)=O)C(O)c1ccccc1 (stereo not given) -1.76%, COc1ccc(-c2nc(-c3ccccc3)oc2Nc2ccccc2C)cc1 0.0377%, COc1ccc2c(c1)c(CC(=O)NCc1ccc3c(c1)OCO3)c(C)n2C(=O)c1ccc(Cl)cc1 -2.86%, COC1=C[C@H](C(=O)NCCNC(C)=O)[C@@]2(C)Cc3ccccc3[C@@H]2CC1=O -5.11%, C=CCCC1(C(=O)c2ccccc2)C(=O)C(CC=C(C)C)=C(OC)C(CC=C(C)C)(CCC=C(C)C)C1=O (stereo not given) 13.1%, COC(=O)C1=C(C(=O)OC)[C@@H]2N(Cc3ccccc3)c3ccccc3[C@@]23C[C@@H](C(=O)OC)N(C(=O)Nc2ccc(C(F)(F)F)cc2)C3=N1 1.48%, COc1cccc2c1[C@H](C=Cc1ccccc1)[C@@H]([C@H](O)COC(C)=O)OC2 4.48%, CC(=O)OC[C@H]1O[C@H](C#Cc2ccc(F)cc2F)C=C[C@H]1OC(C)=O 1.28%, C[C@H]1Cc2c(COc3ccccc3)nc3c(c2CO1)CN(C(=O)NCc1ccco1)CC3 -2.77%, COC(=O)N[C@@H](CCc1ccccc1)[C@]1(C(C)=O)CCCC1=O 0.955%, C=CC[C@@](C(C)=O)(C(=O)OC)[C@@H](NC(=O)OC)c1ccccc1 -0.514%, O=C(C=NO)NCCCCNC(=O)C=NO 0.538%, COc1cc([C@@H](NC(=O)C(F)(F)F)C2CCCCC=C2c2ccccc2)cc(OC)c1OC (stereo not given in full) 2.61%, C=CC[C@@H]1C=C[C@@H](Oc2ccc(OC)cc2)[C@H](COC(=O)c2ccc(Br)cc2)O1 -0.172%, COC(=O)CCCC1=CC2=CC(=O)C(C)(OC(=O)c3cccs3)C(=O)C2=CN1c1ccc(OC)cc1 (stereo not given) 5.02%, CC1=CC[C@@H](COc2ccccc2)O[C@@]2(C1)C(=O)Nc1ccccc12 -3.08%, COC(=O)C1=C(C)N(Cc2ccccc2)C(=NCCc2ccc([N+](=O)[O-])cc2)NC1c1cccc(F)c1 (stereo not given) -2.19%, COC(=O)CCCC1=CC2=CC(=O)C(C)(OC(=O)c3cccs3)C(=O)C2=CN1CCc1c[nH]c2ccccc12 (stereo not given) -0.0685%, COC(=O)[C@@]1(C=C2c3ccc(F)cc3[C@@H](OC)[C@@H]2C)[C@@H]2OCCC[C@@H]21 -4.93%, COC(=O)[C@H](Cc1ccccc1)NC(=O)O[C@@H]1C(=O)c2cc(OC)ccc2O[C@H]1c1ccc(OC)c(Br)c1 -5.07%, CCN1C(=NCc2cccc(Cl)c2)NC(c2cccc(C(F)(F)F)c2)C(C(=O)OC)=C1C (stereo not given) 0.512%, C[C@H]1CC[C@H]2C(=O)N(Cc3ccccc3)C[C@@H](O)CN2[C@H]1c1ccc(Br)cc1 0.922%, CC=C(C)[C@H](O)C[Si](C)(C)c1ccccc1 3.41%, OC[C@H]1O[C@H](C#Cc2ccc(F)cc2F)C=C[C@H]1O 4.61%, CCCCCCC(=O)Cc1cc(OC)c(OC)cc1C=C(C(C)=O)C(=O)OC 7.76%, CC(C)CON=C1C[C@@H](O)[C@@H](O)[C@@H]2[C@H]3C(=O)N(Cc4ccc5c(c4)OCO5)C(=O)[C@@H]3CC[C@@H]12 1.36%, CC1=C[C@H]2c3ccccc3C[C@H]2CO[C@]12C(=O)N(Cc1ccc(Br)cc1)c1ccccc12 -0.503%, O=C1OC2(CCCCC2)CC2=C1[C@H]1O[C@](CCCCN3C(=O)c4ccccc4C3=O)(Cc3ccccc31)O2 3.76%, Cc1cc2c(c(=O)n1Cc1ccccc1)[C@H]1O[C@](CCCCN3C(=O)c4ccccc4C3=O)(Cc3c1ccc1ccccc31)O2 -2.82%, CCN1C(=O)NC(c2cccc(C(F)(F)F)c2)C(C(=O)OC)=C1C (stereo not given) 4.89%, COCC=CC1=CC2=CC(=O)C(C)(OC(=O)c3cnc4ccccc4n3)C(=O)C2=CN1CC1CC1 (stereo not given) -1.69%, CC1(OC(=O)c2ccco2)C(=O)C=C2C=C(c3ccsc3)OC=C2C1=O (stereo not given) 0.103%, O=c1oc2ccccc2c2c1[C@H]1O[C@](c3ccsc3)(Cc3c1ccc1ccccc31)O2 -2.64%

Potency, inactive:
CCCCCCCC1=Cc2ccc(F)cc2C(C(C(C)=O)C(=O)OC)N1C(=O)OC (stereo not given), COC(=O)N[C@@H](c1cccc(F)c1)C(C(C)=O)C(=O)OC (stereo not given in full), COC(=O)CC=C1c2ccccc2[C@@H](OC)[C@@H]1C
